Compound activity: PubChem, several laboratories
esBAF inh = Bmi1 luciferase reporter increase in mESCs, primary screen, esBAF inhibitor project, mouse ES cells, Bmi1 luciferase knock-in, single point | 24 h; 100% = twice the neutral-well signal | reporter increase, % at 12.5 µM | hit rate 2% among 350,000; in the data active means activation above about 40%; inconclusive means no clear call, values can overlap the other calls;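 further: 0% = median of the plate's neutral control wells and 100% = double that signal; a rise in the Bmi1 reporter signal indicates esBAF inhibition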
DYRK1A inh = rat Dyrk1A kinase inhibitors, primary screen, biochemical, single point, plate reader; Dual specificity tyrosine-phosphorylation-regulated kinase 1A (Rattus norvegicus), Q63470; ADP-Glo luminescence, NFATc1 peptide; inhibition, % at 12.5 µM; hit rate 0.43% among 310,000; AID 504441, 2011; in the data active means inhibition above about 50%;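 further: plate controls were vehicle with enzyme for no effect and no enzyme for full effect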
SMARCA2 act = SMARCA2 (BRM) function activators, primary screen, cell-based, luminescence, high throughput; hit rate 1% among 370,000; activation, % at 9.1 µM; AID 652017, 2013; MG213 cells, MMTV-luciferase reporter, dexamethasone, overnight; in the data active means activation above about 7.8%;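 further: 0% = vehicle wells and 100% = reference activator wells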
dFosB act = activators of delta FosB homodimer, primary screen, biochemical, fluorescence polarization, TAMRA-CDK5 oligo, single point; Protein FosB (Mus musculus), P13346; purified delta FosB; percent of positive-control signal above neutral wells; activation, % at 25 µM; hit rate 0.99% among 340,000; AID 493131, 2011;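 active means mean activation above about 17%, with every replicate also reaching it, limit read from the data, passing the limit was not always enough; inconclusive means only one of the two conditions met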
Rtt109 HAT inh = inhibitors of C. albicans Rtt109/Vps75 HAT, primary screen, biochemical, ThioGlo CoA-SH fluorescence, plate reader; hit rate 0.16% among 330,000; purified Rtt109/Vps75, 4 h; Histone acetyltransferase RTT109 (Candida albicans (strain SC5314 / ATCC MYA-2876)), …; inhibition, % at 34.9 µM;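 active means inhibition of at least 50% in every replicate; inconclusive means best replicate reaches 50% inhibition but some replicates fall short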
CDK5 p35 inh = inhibitors of human CDK5/p35 kinase, primary screen, biochemical, single concentration | Recombinant CDK5/p35, ADP-Glo luminescence, 60 min | inhibition, % at 10 µM | hit rate 0.01% among 330,000 | AID 488839, 2010;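 active means highest replicate inhibition of at least 50% and at least 75% of replicates reaching 50%; inconclusive means only one of the two criteria met; inactive means both criteria failed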;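 further: plate controls were DMSO neutral control for no effect and GW8510 at 10 µM for full effect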
Target sequence (Q00535 whole entry, looked up): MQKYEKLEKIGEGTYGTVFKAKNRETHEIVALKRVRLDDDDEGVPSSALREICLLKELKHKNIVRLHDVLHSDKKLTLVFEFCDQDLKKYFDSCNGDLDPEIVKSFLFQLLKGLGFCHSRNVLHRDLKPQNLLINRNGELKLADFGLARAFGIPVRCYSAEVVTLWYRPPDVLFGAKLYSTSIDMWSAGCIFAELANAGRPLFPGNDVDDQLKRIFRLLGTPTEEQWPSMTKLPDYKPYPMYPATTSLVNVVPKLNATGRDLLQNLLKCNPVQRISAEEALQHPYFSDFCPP
Target sequence (Q15078 whole entry, looked up): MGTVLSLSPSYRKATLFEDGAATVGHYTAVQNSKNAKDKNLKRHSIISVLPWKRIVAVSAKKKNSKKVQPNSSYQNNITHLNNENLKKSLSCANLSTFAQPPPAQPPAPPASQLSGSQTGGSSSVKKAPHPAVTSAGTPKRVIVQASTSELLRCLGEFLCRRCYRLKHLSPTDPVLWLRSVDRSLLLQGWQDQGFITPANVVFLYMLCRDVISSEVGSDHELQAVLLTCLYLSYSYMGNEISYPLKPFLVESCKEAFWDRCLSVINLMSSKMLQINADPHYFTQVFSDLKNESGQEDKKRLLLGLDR
The depositor's hits bear a star; u = inconclusive; x = no result shown. Sampled rows, rich in hits. Any-hit rate of the full collection: about 3.2%.

SMILES	esBAF inh	DYRK1A inh	SMARCA2 act	dFosB act	Rtt109 HAT inh	CDK5 p35 inh
CC(=O)Nc1ccc(C(=O)OCC(=O)N2CCCC2)cc1	-3	-4	-1	-2	3	0
CC1(C)Cc2c(cnn2-c2ccc(F)cc2)C(NC(=O)c2ccco2)C1 (centres undefined)	19	-3	1	-6	-22	-1
C[C@H](CO)N1C[C@H](C)[C@@H](CN(C)C(=O)c2ccccc2)OCCCC[C@H](C)Oc2ccc(N(C)C)cc2C1=O	4	x	x	x	x	x
COc1cccc(NC(=O)N[C@@H]2C=C[C@@H](CC(=O)N3CCCCC3)O[C@H]2CO)c1	-2	x	x	x	x	x
Clc1ccc2[nH]c(-c3ccccc3)cc2c1	60*	-1	3	-3	3	0
COC(=O)c1ccc2c(=O)n(CC3CCCO3)c(SCC(=O)Nc3ccccc3Cl)nc2c1 (centres undefined)	50*	-2	-2	5	-1	1
CCCN(C)C[C@@H]1OCc2cnnn2CCCC(=O)N([C@@H](C)CO)C[C@H]1C	-1	x	x	x	x	x
Cc1ccccc1OCc1nc2c3c(ncn2n1)-c1ccccc1CC31CCCC1	-1	-7	1	-11	0	0
O=C(OCC(=O)c1cccs1)c1ccccc1	47*	-8	1	-2	-2	0
O=[N+]([O-])c1cccc(-c2ccc(SCc3ccccn3)nn2)c1	42*	x	2	-9	4	-3
O=C(NCC1CCOCC1)c1ccc2nc(Cc3cccc(Cl)c3)oc2c1	46*	-5	3	-14	-5	-1
C[C@H](CO)N1C[C@H](C)[C@@H](CN(C)C(=O)C2CCC2)Oc2cc(C#C[C@@H](C)O)ccc2S1(=O)=O	4	x	x	x	x	x
COc1ccc(NC(=O)COC(=O)c2ccc(S(=O)(=O)N(C)c3ccccc3OC)cc2)cc1OC	x	-6	-2	-9	-3	1
CCOC(=O)c1c(C)[nH]c(N=Nc2cccc(C)c2)c1C	79*	-7	-1	-14	-2	-1
Cc1cc(C)n(CC(C)NC(=O)c2cc(COc3ccc(F)c(F)c3)on2)n1 (centres undefined)	62*	1	5	0	7	-2
O=C(C[C@@H]1CC[C@H]2[C@@H](COC[C@H](O)CN2CC2CCOCC2)O1)N1CCOCC1	5	x	x	x	x	x
Cc1ccc(-c2csc(C(C#N)=C3CCCC3)n2)cc1	49*	-5	1	-2	-3	1
COC(=O)c1ccccc1NC(=S)NC(=O)c1ccc2c(c1)OCO2	-1	1	1	1	6	0
N#C/C(=N\Nc1ccc(F)cc1)C(=N)N1CCCCC1	13	-8	7.8*	-8	6	-3
Cn1cccc1/C=C1\Cc2ccccc2C1=O	53*	3	6	-7	-16	-1
CN1CCN(c2nc(NCc3ccco3)nc(N)c2[N+](=O)[O-])CC1	-8	x	4	-8	4	0
Cc1cccc([N+](=O)[O-])c1NC(=O)COC(=O)C1CCCO1 (centres undefined)	-4	-7	-3	-1	-4	-1
CC(C)CC#Cc1ccc2c(c1)O[C@H](CN(C)Cc1cccc(F)c1)[C@H](C)CN([C@@H](C)CO)S2(=O)=O	-1	x	x	x	x	x
O=C(O)c1ccc(NC2=C/C(=N/S(=O)(=O)c3ccccc3)c3ccccc3C2=O)cc1	x	80*	-10	-1	23	11
O=C(Nc1cccc(-c2ccc(N3CCCCC3)nn2)c1)C(F)(F)F	-73	-3	-3	-1	-34	-2
CO[C@@H](CN(C)C(=O)c1cnccn1)[C@@H](C)CN([C@H](C)CO)S(=O)(=O)c1ccc(C)cc1	-2	x	x	x	x	x
CCOC(=O)CC(=O)CSc1nc2ccc(C)cc2cc1C#N	34	2	8.8*	-10	-10	0
Fc1cccc(/C=N/Nc2nccnc2Cl)c1	-7	5	5	0	2	8
